The results in this text go back to ChEMBL document CHEMBL1201862, “PubChem BioAssay data set” (2004).

In all, about 390,000 compounds went through this assay and about 910 (0.23%) were called active. Not shown: some 5% with an inconclusive outcome. The calls are words filed in the database; no cut-off is given here. The entries come from a sample that favours actives as a whole.

For the assay, the target named is T1, Ubiquitin carboxyl-terminal hydrolase 1 (Homo sapiens) (UniProt O94782).
T1 sequence (whole entry): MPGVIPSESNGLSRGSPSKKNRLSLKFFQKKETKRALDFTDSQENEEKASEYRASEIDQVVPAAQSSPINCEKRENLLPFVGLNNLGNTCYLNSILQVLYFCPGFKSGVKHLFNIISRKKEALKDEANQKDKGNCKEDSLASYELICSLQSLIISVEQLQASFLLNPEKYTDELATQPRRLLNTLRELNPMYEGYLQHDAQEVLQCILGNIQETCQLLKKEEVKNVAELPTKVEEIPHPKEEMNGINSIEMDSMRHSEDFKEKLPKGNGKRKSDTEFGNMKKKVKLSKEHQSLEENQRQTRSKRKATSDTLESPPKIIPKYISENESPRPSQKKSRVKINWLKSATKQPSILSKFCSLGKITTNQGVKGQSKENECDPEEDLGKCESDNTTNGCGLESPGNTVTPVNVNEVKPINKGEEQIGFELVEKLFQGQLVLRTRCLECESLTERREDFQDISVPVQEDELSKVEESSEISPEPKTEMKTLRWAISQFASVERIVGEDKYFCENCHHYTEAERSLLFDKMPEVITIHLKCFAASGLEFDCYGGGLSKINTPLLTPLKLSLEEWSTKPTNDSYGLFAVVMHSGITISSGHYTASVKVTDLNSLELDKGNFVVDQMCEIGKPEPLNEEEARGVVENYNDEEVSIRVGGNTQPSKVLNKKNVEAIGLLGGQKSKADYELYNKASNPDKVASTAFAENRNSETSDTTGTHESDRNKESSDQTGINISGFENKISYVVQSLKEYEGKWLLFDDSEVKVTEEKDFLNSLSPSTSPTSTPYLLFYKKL
In words: Inhibitors of USP1/UAF1: Primary Screen. It counts as functional.
Take `CCn1nc(-c2ccccc2)nc2c(=O)n(C)c(=O)nc1-2`: the Potency was 89.1 µM (active).
